Inconclusive results are not listed. Calls of active or inactive are those of the source. Unless noted, cut-off not given; nearly all actives show AC50 up to about 27 µM.
Assay: viability loss in pontine glioma line – cell-based, JHH-DIPG-1, MIPE4.0, CellTiter-Glo, qHTS, dose response (AID 1347062);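 on AC50: cells exposed to compound for two days before readout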
Conditions: JHH-DIPG-1 viability, CellTiter-Glo ATP luminescence

SMILES | outcome | AC50
CC(=O)O[C@H]1C[C@@H]2CC[C@@H]3[C@H](CC[C@@]4(C)[C@H]3C[C@H]([N+]3(C)CCCCC3)[C@@H]4OC(C)=O)[C@@]2(C)C[C@@H]1N1CCCCC1 | inactive | –
CNC[C@H](O)c1ccc(O)c(O)c1 | inactive | –
Nc1ccc(S(N)(=O)=O)cc1 | inactive | –
C[N+]1(C)[C@@H]2CC(OC(=O)[C@H](CO)c3ccccc3)C[C@H]1[C@@H]1O[C@@H]12 (some centres not stated) | inactive | –
CO[C@@]12[C@H](COC(N)=O)C3=C(C(=O)C(C)=C(N)C3=O)N1C[C@@H]1N[C@@H]12 | – | 16.6 µM (active)
CC(=O)O[C@]1(C(C)=O)CC[C@H]2[C@@H]3C=C(Cl)C4=CC(=O)[C@@H]5C[C@@H]5[C@]4(C)[C@H]3CC[C@@]21C | – | 23.5 µM (active)
CCC(=O)O[C@]1(C(=O)SCF)[C@H](C)C[C@H]2[C@@H]3C[C@H](F)C4=CC(=O)C=C[C@]4(C)[C@@]3(F)[C@@H](O)C[C@@]21C | inactive | –
O=c1[nH]c(=O)n([C@H]2C[C@H](O)[C@@H](CO)O2)cc1F | – | 1.48 µM (active)
COC(=O)[C@@H]1[C@H]2C[C@H]3c4[nH]c5ccccc5c4CCN3C[C@@H]2CC[C@@H]1O | inactive | –
CC1(C)O[C@@H]2C[C@H]3[C@@H]4C[C@H](F)C5=CC(=O)C=C[C@]5(C)[C@@]4(F)[C@@H](O)C[C@]3(C)[C@]2(C(=O)CO)O1 | inactive | –
CCOC(=O)O[C@]1(C(=O)OCCl)CC[C@H]2[C@@H]3CCC4=CC(=O)C=C[C@]4(C)[C@H]3[C@@H](O)C[C@@]21C | inactive | –
C#C[C@]1(O)CC[C@H]2[C@@H]3CCc4cc(OC)ccc4[C@H]3CC[C@@]21C | inactive | –
Cc1onc(-c2ccccc2)c1C(=O)N[C@@H]1C(=O)N2[C@@H]1SC(C)(C)[C@@H]2C(=O)O | inactive | –

Assay: viability loss in pontine glioma line – cell-based, SU-DIPG-IV, MIPE4.0, CellTiter-Glo, qHTS, dose response (AID 1347063; cut-off not given, nearly all actives have AC50 up to about 30 µM;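 further: compound exposure lasted 48 hours before the viability readout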)
Conditions: CellTiter-Glo ATP luminescence

SMILES | outcome | AC50
CC(=O)O[C@H]1C[C@@H]2CC[C@@H]3[C@H](CC[C@@]4(C)[C@H]3C[C@H]([N+]3(C)CCCCC3)[C@@H]4OC(C)=O)[C@@]2(C)C[C@@H]1N1CCCCC1 | inactive | –
CNC[C@H](O)c1ccc(O)c(O)c1 | inactive | –
Nc1ccc(S(N)(=O)=O)cc1 | inactive | –
C[N+]1(C)[C@@H]2CC(OC(=O)[C@H](CO)c3ccccc3)C[C@H]1[C@@H]1O[C@@H]12 (some centres not stated) | inactive | –
CO[C@@]12[C@H](COC(N)=O)C3=C(C(=O)C(C)=C(N)C3=O)N1C[C@@H]1N[C@@H]12 | – | 0.469 µM (active)
CC(=O)O[C@]1(C(C)=O)CC[C@H]2[C@@H]3C=C(Cl)C4=CC(=O)[C@@H]5C[C@@H]5[C@]4(C)[C@H]3CC[C@@]21C | – | 9.35 µM (active)
CCC(=O)O[C@]1(C(=O)SCF)[C@H](C)C[C@H]2[C@@H]3C[C@H](F)C4=CC(=O)C=C[C@]4(C)[C@@]3(F)[C@@H](O)C[C@@]21C | inactive | –
C#C[C@]1(O)CC[C@H]2[C@@H]3CCc4cc(OC)ccc4[C@H]3CC[C@@]21C | inactive | –
NC[C@H](O)c1ccc(O)c(O)c1 | inactive | –
Cc1onc(-c2ccccc2)c1C(=O)N[C@@H]1C(=O)N2[C@@H]1SC(C)(C)[C@@H]2C(=O)O | inactive | –

Assay: viability loss in pontine glioma line – cell-based, SU-DIPG-XIII, MIPE5.0, CellTiter-Glo, qHTS, dose response (AID 1347064; cut-off not given, nearly all actives have AC50 up to about 23 µM;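 on AC50: cells exposed to compound for 48 hours before the viability read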)
Conditions: CellTiter-Glo ATP luminescence

SMILES | outcome | AC50
NC(=O)c1ncn([C@@H]2O[C@H](CO)[C@@H](O)[C@H]2O)c1O | inactive | –
CCN1CCN(C(=O)N[C@@H](C(=O)N[C@@H]2C(=O)N3C(C(=O)O)=C(CSc4nnnn4C)CS[C@H]23)c2ccc(O)cc2)C(=O)C1=O | inactive | –
CNC[C@H](O)c1ccc(O)c(O)c1 | inactive | –
Nc1ccc(S(N)(=O)=O)cc1 | inactive | –
C#C[C@]1(O)CC[C@H]2[C@@H]3CCc4cc(O)ccc4[C@H]3CC[C@@]21C | inactive | –
C[N+]1(C)[C@@H]2CC(OC(=O)[C@H](CO)c3ccccc3)C[C@H]1[C@@H]1O[C@@H]12 (some centres not stated) | inactive | –
CO[C@@]12[C@H](COC(N)=O)C3=C(C(=O)C(C)=C(N)C3=O)N1C[C@@H]1N[C@@H]12 | – | 7.42 µM (active)
COC(=O)[C@@H]1[C@H]2C[C@H]3c4[nH]c5ccccc5c4CCN3C[C@@H]2CC[C@@H]1O | inactive | –
CC1(C)O[C@@H]2C[C@H]3[C@@H]4C[C@H](F)C5=CC(=O)C=C[C@]5(C)[C@@]4(F)[C@@H](O)C[C@]3(C)[C@]2(C(=O)CO)O1 | inactive | –
CCOC(=O)O[C@]1(C(=O)OCCl)CC[C@H]2[C@@H]3CCC4=CC(=O)C=C[C@]4(C)[C@H]3[C@@H](O)C[C@@]21C | inactive | –
C#C[C@]1(O)CC[C@H]2[C@@H]3CCc4cc(OC)ccc4[C@H]3CC[C@@]21C | inactive | –

Assay: viability loss in pontine glioma line – cell-based, SU-DIPG-XXV, MIPE5.0, CellTiter-Glo, qHTS, dose response (AID 1347065; cut-off not given, nearly all actives have AC50 up to about 26 µM;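 further: cells exposed to compound for 48 hours before ATP readout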)
Conditions: CellTiter-Glo ATP luminescence

SMILES | outcome | AC50
NC(=O)c1ncn([C@@H]2O[C@H](CO)[C@@H](O)[C@H]2O)c1O | inactive | –
CCN1CCN(C(=O)N[C@@H](C(=O)N[C@@H]2C(=O)N3C(C(=O)O)=C(CSc4nnnn4C)CS[C@H]23)c2ccc(O)cc2)C(=O)C1=O | inactive | –
CC(=O)O[C@H]1C[C@@H]2CC[C@@H]3[C@H](CC[C@@]4(C)[C@H]3C[C@H]([N+]3(C)CCCCC3)[C@@H]4OC(C)=O)[C@@]2(C)C[C@@H]1N1CCCCC1 | inactive | –
Nc1ccc(S(N)(=O)=O)cc1 | inactive | –
C#C[C@]1(O)CC[C@H]2[C@@H]3CCc4cc(O)ccc4[C@H]3CC[C@@]21C | – | 13.2 µM (active)
C[N+]1(C)[C@@H]2CC(OC(=O)[C@H](CO)c3ccccc3)C[C@H]1[C@@H]1O[C@@H]12 (some centres not stated) | inactive | –
CO[C@@]12[C@H](COC(N)=O)C3=C(C(=O)C(C)=C(N)C3=O)N1C[C@@H]1N[C@@H]12 | – | 9.34 µM (active)
CC(=O)O[C@]1(C(C)=O)CC[C@H]2[C@@H]3C=C(Cl)C4=CC(=O)[C@@H]5C[C@@H]5[C@]4(C)[C@H]3CC[C@@]21C | – | 33.2 µM (active)
O=c1[nH]c(=O)n([C@H]2C[C@H](O)[C@@H](CO)O2)cc1F | inactive | –
COC(=O)[C@@H]1[C@H]2C[C@H]3c4[nH]c5ccccc5c4CCN3C[C@@H]2CC[C@@H]1O | inactive | –
CC1(C)O[C@@H]2C[C@H]3[C@@H]4C[C@H](F)C5=CC(=O)C=C[C@]5(C)[C@@]4(F)[C@@H](O)C[C@]3(C)[C@]2(C(=O)CO)O1 | inactive | –
C#C[C@]1(O)CC[C@H]2[C@@H]3CCc4cc(OC)ccc4[C@H]3CC[C@@]21C | inactive | –
NC[C@H](O)c1ccc(O)c(O)c1 | inactive | –

Reference: PubChem BioAssay
